From PubChem
VLA-4 inh: inhibition in human VLA-4 binding assay, primary screen, VLA-4 allosteric modulator project, MLPCN library, flow cytometry, VLA-4 expressing cells; Integrin alpha-4 (Homo sapiens), P13612; ligand binding flow cytometry; inhibition, % (about 7 µM as worked out from the volumes in the protocol); hit rate 0.2% among 330,000; in the data active = inhibition above about 50%
MEKK3 PB1 HTS: modulators of MEKK3-MEK5 PB1 binding, primary screen, biochemical, wildtype MEKK3, multiplex bead flow cytometry, Alexa488-MEK5; hit rate 1.4% among 290,000; binding response (% of control), % at 10 µM; Mitogen-activated protein kinase kinase kinase 3 (Homo sapiens), Q99759; bead-based flow cytometry, Alexa488-MEK5 binding to MEKK3; actives lie on both sides; 0 = blocked by unlabeled MEK5, 100 = vehicle;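 active = binding response more than 3 SD above or below the average of its plate-row segment, actives on both sides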;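 also: Alexa488 bead fluorescence after subtracting the streptavidin-only scavenger bead signal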
MEKK2wt PB1 HTS: modulators of MEK5 binding to wildtype MEKK2, primary screen, biochemical, multiplex bead flow cytometry, Alexa488-MEK5 | Mitogen-activated protein kinase kinase kinase 2 (Homo sapiens), Q9Y2U5 | Alexa488-MEK5 binding to MEKK2 WT; actives lie on both sides | binding response (% of control), % at 10 µM | hit rate 1.1% among 290,000; in the data active = binding response below about 67% or above about 130%
MEKK2mut PB1 HTS: MEK5 binding signal on mutant MEKK2 PB1, primary screen, biochemical, multiplex bead flow cytometry, Alexa488-MEK5 | percent response, % at 10 µM | Alexa488-MEK5 binding to MEKK2 mutant | hit rate 0.35% among 290,000 | AID 1530, 2009; in the data active = percent response above about 24%, passing the limit was not always enough
MEKK2wt confirm: modulators of MEK5 binding to wildtype MEKK2, confirmation, biochemical, single concentration, multiplex bead flow cytometry | AID 1892, 2009 | Alexa488-MEK5 binding to MEKK2 WT; actives lie on both sides | binding response (% of control), % at 10 µM | hit rate 2.4% among 5,900 | shares compounds with MEKK3 PB1 HTS; in the data active = binding response below about 16% or above about 210%; inactive = in between
MEKK2mut confirm: mutant MEKK2 PB1-MEK5 binding signal retest – biochemical, single concentration, multiplex bead flow cytometry, confirmation | AID 1893, 2009 | shares compounds with MEKK3 PB1 HTS | percent response, % at 10 µM | hit rate 2% among 5,900 | Alexa488-MEK5 binding to MEKK2 mutant; in the data active = percent response mostly above about 71%, no sharp cut-off; inactive = mostly below about 38%;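 also: higher means compound restores mutant binding toward wildtype level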
MEKK3 confirm: MEKK3 wild-type PB1 binding to MEK5, inhibitors, confirmation, biochemical, bead multiplex flow cytometry, single concentration, wildtype; shares compounds with MEKK3 PB1 HTS; Alexa488-MEK5 binding to MEKK3; active compounds read low; binding response (% of control), % at 10 µM; hit rate 1.8% among 5,900; AID 1894, 2009;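 active = binding response below 72% of control, or above a set upper limit, though filed actives all read lower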;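 also: lower values mean stronger disruption of MEK5 binding to MEKK3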
A number is an active result; 0 = inactive; - = no result given; [ ] = another dose, or the depositor's remark. Compounds with a hit are over-represented: about 2.2% of the library has one in this group of screens.

SMILES | VLA-4 inh | MEKK3 PB1 HTS | MEKK2wt PB1 HTS | MEKK2mut PB1 HTS | MEKK2wt confirm | MEKK2mut confirm | MEKK3 confirm
COC(=O)CCC(=O)OC1(C)C(=O)C=C2C=C(C3CC3)N(CCc3c[nH]c4ccccc34)C=C2C1=O (centres undefined) | 0 | 0.0[inhibitor] | 0.0[inhibitor] | 0 | 0 | 0 | 0
Cc1cc(C)c2cc(C#N)c(N3CCCN(C(=S)NCCCN(C)C)CC3)nc2c1 | 0 | 0 | 0 | 32 | 0 | 0 | 0
O=c1c(Cl)c(N2CCN(c3ccccc3)CC2)cnn1C12CC3CC(CC(C3)C1)C2 | 0 | 0 | 0 | 0 | - | - | -
COc1cc2[nH]c(=O)n(CCC(=O)N3CCc4ccccc4C3)c(=O)c2cc1OC | 0 | 122 | 0 | 0 | 0 | 0 | 0
O=C(CN1CCN(c2ccccc2Cl)CC1)NC1CCCc2ccccc21 (centres undefined) | 0 | 129 | 0 | 0 | 0 | 0 | 0
CCn1c(C)c(C)c2cc(C(=O)NCCCN3CCN(C)CC3)ccc21 | 0 | 0 | 0 | 0 | - | - | -
Cc1ccc(C(=O)COC(=O)c2cc(Cl)ccc2O)cc1[N+](=O)[O-] | 0 | 0 | 0 | 0 | - | - | -
CCN1CCN(Cc2ccc(NC(=O)c3ccc(C)c(NC(=O)c4c[nH]c5cc(C(F)(F)F)ccc5c4=O)c3)cc2C(F)(F)F)CC1 | - | 0 | 199 | 83 | 224 | 131 | 0
Oc1cccc(NC(=S)Nc2ccc(SC(F)F)cc2)c1 | 0 | 0 | 0 | 0 | - | - | -
CC1CN(CCOCCSc2ccc(Cl)cc2)CC(C)O1 (centres undefined) | 0 | 0 | 0 | 0 | - | - | -
CCOc1cccc(N(C(=O)CNC(=O)c2ccco2)C(C(=O)NCC2CCCO2)c2ccccc2)c1 (centres undefined) | 0 | 0 | 0 | 0 | - | - | -
Cn1nc(-c2ccc(Cl)cc2)c2cc(C(=O)NCCCN3CCCC3)sc21 | 0 | 0 | 201 | 0 | 0 | 0 | 0
CCc1ccc2nc(N(CCCN(C)C)C(=O)c3ccc(S(=O)(=O)N4CCc5ccccc5C4)cc3)sc2c1 | 0 | 0 | 176 | 28 | 0 | 0 | 0
O=C(Nc1ccc(O)cc1)/C(=C\C=C\c1ccccc1)NC(=O)c1ccccc1 | 0 | 0 | 0 | 0 | - | - | -
CCOc1cccc(C2/C(=C(/O)c3ccc4c(c3)CC(C)O4)C(=O)C(=O)N2Cc2cccnc2)c1 (centres undefined) | 0 | 0 | 0 | 0 | - | - | -
COc1ccc(C(C(=O)NC2CCCCC2)N(C(=O)c2sc(C)nc2C)c2ccc(OC)cc2)cc1 (centres undefined) | 0 | 46.0[inhibitor] | 0 | 0 | 0 | 0 | 0
C#CC(=O)N(c1ccc(OC)c(OC)c1)C(C(=O)NC1CCCC1)c1cccs1 (centres undefined) | 0 | 125 | 0 | 0 | 0 | 0 | 0
COc1ccc(-c2csc3ncnc(N4CCN(c5ccc(OC)cc5)CC4)c23)cc1 | 0 | 0 | 0 | 0 | - | - | -
N#CC(c1ccc(Cl)cc1)c1cccc(Cl)n1 (centres undefined) | 0 | 0 | 0 | 0 | - | - | -
CCN(CC)CCn1c(NS(=O)(=O)c2ccc(C)cc2)nc2ccccc21 | 0 | - | - | - | - | - | -
Cc1cccc(OCC(=O)N(C)CC(=O)Nc2cccc(F)c2)c1C | 0 | - | - | - | - | - | -
CCC(=O)Nc1nc2ccc(S(C)(=O)=O)cc2s1 | 0 | 0 | 0 | 0 | - | - | -
CCN(CC)CCC(c1ccc2c(c1)OCO2)c1c(O)cc(OC)cc1OC (centres undefined) | 0 | 0 | 150 | 0 | 0 | 0 | 0
CCC(C(=O)NC(C)(C)C)N(C(=O)Cn1nnc(-c2ccccc2F)n1)c1cnc2ccccc2c1 (centres undefined) | 0 | 128 | 0 | 0 | 0 | 0 | 0
CCc1ccc(NC(=O)C(=O)N/N=C(\C)CC(=O)Nc2ccc(OC)cc2)cc1 | 0 | 0 | 0 | 0 | - | - | -
Cc1ccc(N(CC(=O)NCc2ccc3c(c2)OCO3)C(=O)CCC(=O)Nc2ccccn2)cc1 | 0 | 0 | 0 | 0 | - | - | -
Cc1ccc(C(=O)COC(=O)c2ccncc2)cc1[N+](=O)[O-] | 0 | 52.0[inhibitor] | 0 | 0 | 0 | 0 | 0
O=C1CC(=C2c3ccccc3-c3ccccc32)C(=O)N1CCCCN1CCN(c2ccccc2)CC1 | 0 | 0 | 155 | 0 | 0 | 0 | 0
O=C(CCc1ccccc1)NCc1ccc2c(c1)OCO2 | 0 | 0 | 0 | 0 | - | - | -
Cc1ccccc1-n1nc2c(c1NC(=O)c1cc3ccccc3o1)CS(=O)(=O)C2 | 0 | - | - | - | - | - | -
